# Experiments:
# Assay in all cases: PBM binding z-score (relative to random genomic background probes); higher = stronger binding; sequences stand for … in GC…GCGATTGACAGCGTAGAATGAAGG
# [1] = test system: RARb homodimer (NR concentration 270 nM)
# Summary of the method: (§1)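 Each nuclear receptor dimer, without ligand, was incubated for 1 h on custom Agilent 4×180K protein-binding microarrays. Binding was detected with antibodies against each partner (one per run), and scanned fluorescence was regression-normalized. The binding z-scores are referenced to random human genomic background probes.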
# [2] = test system: RARg:RXRa (NR concentration 270 nM, RXRa partner concentration 90 nM)
# Summary of the method: as §1
# [3] = test system: RARg homodimer (NR concentration 270 nM)
# Summary of the method: as §1
# [4] = test system: RXRa DBDmut IVT, anti-RXR (DBD mutation: RXRa K156A/R161A, NR concentration 90 nM)
# Summary of the method: as §1
# [5] = test system: RXRa homodimer (NR concentration 180 nM)
# Summary of the method: as §1
# [6] = test system: THRa:RXRa (NR concentration 90 nM, RXRa partner concentration 90 nM)
# Summary of the method: as §1
# [7] = test system: THRa homodimer (NR concentration 90 nM)
# Summary of the method: as §1
# [8] = test system: VDR homodimer (NR concentration 270 nM)
# Summary of the method: as §1
sequence,measurement,setting,value
TAGCCTAGGTCATGCGGGCCAGTATTGTGTCGGC,PBM binding z-score,[1],3.12
same,PBM binding z-score,[2],3.74
same,PBM binding z-score,[3],4.11
same,PBM binding z-score,[4],0.382
same,PBM binding z-score,[5],2.52
same,PBM binding z-score,[6],3.05
same,PBM binding z-score,[7],1.08
same,PBM binding z-score,[8],0.379
TTACCAAGGTAAGCTGAGGTCGTTGATCCAACTC,PBM binding z-score,[1],0.571
same,PBM binding z-score,[2],0.164
same,PBM binding z-score,[3],-0.00347
same,PBM binding z-score,[4],0.278
same,PBM binding z-score,[5],0.962
same,PBM binding z-score,[6],4.33
same,PBM binding z-score,[7],1.61
same,PBM binding z-score,[8],1.65
CCTAGGAGGACAGAAGGTCAGAGCTGTCCGCTTT,PBM binding z-score,[1],3.34
same,PBM binding z-score,[2],3.28
same,PBM binding z-score,[3],2.78
same,PBM binding z-score,[4],0.179
same,PBM binding z-score,[5],1.84
same,PBM binding z-score,[6],2.25
same,PBM binding z-score,[7],-0.21
same,PBM binding z-score,[8],-0.00238
CCTTACGGGTCACGAGCTTATAGCACGACGAGCG,PBM binding z-score,[1],3.08
same,PBM binding z-score,[2],5.67
same,PBM binding z-score,[3],5.35
same,PBM binding z-score,[4],1.94
same,PBM binding z-score,[5],6.23
same,PBM binding z-score,[6],3.07
same,PBM binding z-score,[7],0.145
same,PBM binding z-score,[8],0.809
ATCTCTAGGTAAAAGGTCAGTGAATCCCGAGGAT,PBM binding z-score,[1],4.43
same,PBM binding z-score,[2],4.54
same,PBM binding z-score,[3],4.74
same,PBM binding z-score,[4],0.227
same,PBM binding z-score,[5],4.83
same,PBM binding z-score,[6],3.34
same,PBM binding z-score,[7],0.855
same,PBM binding z-score,[8],0.867
GCATATAGGTACTACAAGGTGAAAGTCCGATTGT,PBM binding z-score,[1],0.507
same,PBM binding z-score,[2],0.382
same,PBM binding z-score,[3],0.475
same,PBM binding z-score,[4],0.291
same,PBM binding z-score,[5],0.615
same,PBM binding z-score,[6],3.49
same,PBM binding z-score,[7],0.882
same,PBM binding z-score,[8],0.179
CCGACTGGGGCAGAAAGGTTATCATACCATCCGG,PBM binding z-score,[1],1.91
same,PBM binding z-score,[2],1.48
same,PBM binding z-score,[3],1
same,PBM binding z-score,[4],-0.376
same,PBM binding z-score,[5],1.67
same,PBM binding z-score,[6],0.759
same,PBM binding z-score,[7],-0.293
same,PBM binding z-score,[8],-0.196
CCTACTGGGCCATTCAAAGGTCATTGATCATATG,PBM binding z-score,[1],4.5
same,PBM binding z-score,[2],4.85
same,PBM binding z-score,[3],3.67
same,PBM binding z-score,[4],0.609
same,PBM binding z-score,[5],4.61
same,PBM binding z-score,[6],3.25
same,PBM binding z-score,[7],0.994
same,PBM binding z-score,[8],2.4
TCGAGTAGGTTAGGGGCATCCAGAATGGCGTCGA,PBM binding z-score,[1],1.01
same,PBM binding z-score,[2],0.269
same,PBM binding z-score,[3],0.268
same,PBM binding z-score,[4],0.271
same,PBM binding z-score,[5],0.71
same,PBM binding z-score,[6],1.05
same,PBM binding z-score,[7],0.256
same,PBM binding z-score,[8],0.462
GCTGCTAGGTCAGGTTGGTCAGTTAACGGGTACG,PBM binding z-score,[1],2.75
same,PBM binding z-score,[2],2.59
same,PBM binding z-score,[3],3.38
same,PBM binding z-score,[4],0.795
same,PBM binding z-score,[5],1.02
same,PBM binding z-score,[6],2.03
same,PBM binding z-score,[7],1.2
same,PBM binding z-score,[8],0.71
TCTGCTAGCTCAACGATGGTCAGCTAATCTGCTA,PBM binding z-score,[1],-0.694
same,PBM binding z-score,[2],-0.391
same,PBM binding z-score,[3],-0.546
same,PBM binding z-score,[4],0.109
same,PBM binding z-score,[5],-0.436
same,PBM binding z-score,[6],-0.558
same,PBM binding z-score,[7],-1.1
same,PBM binding z-score,[8],-0.902
AATACAGGGTCATCGTAGGCCAGACTACGCACAG,PBM binding z-score,[1],2.36
same,PBM binding z-score,[2],5.54
same,PBM binding z-score,[3],5.13
same,PBM binding z-score,[4],3.61
same,PBM binding z-score,[5],6.23
same,PBM binding z-score,[6],4.74
same,PBM binding z-score,[7],1.68
same,PBM binding z-score,[8],2.65
TTACCAAGGTTAGCTGAGGTCGTTGATCCAACTC,PBM binding z-score,[1],2.06
same,PBM binding z-score,[2],1.68
same,PBM binding z-score,[3],1.41
same,PBM binding z-score,[4],0.854
same,PBM binding z-score,[5],1.84
same,PBM binding z-score,[6],5.01
same,PBM binding z-score,[7],2.13
same,PBM binding z-score,[8],2.87
AGACTGAGGTTATTAAGATCAGGGAATTGCGGTC,PBM binding z-score,[1],0.996
same,PBM binding z-score,[2],1.13
same,PBM binding z-score,[3],0.72
same,PBM binding z-score,[4],1.53
same,PBM binding z-score,[5],1.54
same,PBM binding z-score,[6],1.91
same,PBM binding z-score,[7],0.441
same,PBM binding z-score,[8],0.749
TCATGTAGATCAAAGGTTAAGAAAGCCGAAGCCT,PBM binding z-score,[1],1.55
same,PBM binding z-score,[2],1.96
same,PBM binding z-score,[3],0.89
same,PBM binding z-score,[4],1.08
same,PBM binding z-score,[5],3.55
same,PBM binding z-score,[6],1.37
same,PBM binding z-score,[7],-0.229
same,PBM binding z-score,[8],-0.0577
GCTAGCAGGCCATTTGGGTCCCTCAATGACGGGC,PBM binding z-score,[1],-0.901
same,PBM binding z-score,[2],-0.417
same,PBM binding z-score,[3],-0.379
same,PBM binding z-score,[4],-0.721
same,PBM binding z-score,[5],-0.4
same,PBM binding z-score,[6],0.249
same,PBM binding z-score,[7],-1.01
same,PBM binding z-score,[8],-0.499
GGAACGAGGGCAAAGTTGATAGCGTCTGTCGACG,PBM binding z-score,[1],1.32
same,PBM binding z-score,[2],2.22
same,PBM binding z-score,[3],1.75
same,PBM binding z-score,[4],2.69
same,PBM binding z-score,[5],2.17
same,PBM binding z-score,[6],1.38
same,PBM binding z-score,[7],-0.194
same,PBM binding z-score,[8],1.43
CGTCAACGTTCAAGGTAACGTAACAGAAAGCAGC,PBM binding z-score,[1],0.184
same,PBM binding z-score,[2],0.115
same,PBM binding z-score,[3],0.672
same,PBM binding z-score,[4],0.181
same,PBM binding z-score,[5],0.245
same,PBM binding z-score,[6],1.48
same,PBM binding z-score,[7],0.849
same,PBM binding z-score,[8],-0.423
TCATATAGGTCATACAGGTGAAAGTCGGCATCTA,PBM binding z-score,[1],3.8
same,PBM binding z-score,[2],5.21
same,PBM binding z-score,[3],5.03
same,PBM binding z-score,[4],2.68
same,PBM binding z-score,[5],5.27
same,PBM binding z-score,[6],3.42
same,PBM binding z-score,[7],0.973
same,PBM binding z-score,[8],1.81
ATCTCCAGGTAAAGATAGTTCAGTGAATGCAAAT,PBM binding z-score,[1],1.03
same,PBM binding z-score,[2],0.342
same,PBM binding z-score,[3],0.839
same,PBM binding z-score,[4],0.0268
same,PBM binding z-score,[5],-0.000636
same,PBM binding z-score,[6],1.06
same,PBM binding z-score,[7],0.451
same,PBM binding z-score,[8],0.711
AGAATGAGGTTATTAAGATCAAGGAATTGCGGTC,PBM binding z-score,[1],0.762
same,PBM binding z-score,[2],1.21
same,PBM binding z-score,[3],0.86
same,PBM binding z-score,[4],2.05
same,PBM binding z-score,[5],1.86
same,PBM binding z-score,[6],2.13
same,PBM binding z-score,[7],0.766
same,PBM binding z-score,[8],1.61
TCTTGTAGATCAAGCAGTTTAAGAAAGCCTGAGT,PBM binding z-score,[1],-0.362
same,PBM binding z-score,[2],-0.283
same,PBM binding z-score,[3],-0.421
same,PBM binding z-score,[4],0.644
same,PBM binding z-score,[5],-0.114
same,PBM binding z-score,[6],-0.266
same,PBM binding z-score,[7],-0.588
same,PBM binding z-score,[8],-0.00897
CGTCCAAGGTCAGAAGGTCAGTGAAAGCGACGTG,PBM binding z-score,[1],5.32
same,PBM binding z-score,[2],7.13
same,PBM binding z-score,[3],6.77
same,PBM binding z-score,[4],2.87
same,PBM binding z-score,[5],5.71
same,PBM binding z-score,[6],4.12
same,PBM binding z-score,[7],1.8
same,PBM binding z-score,[8],2.18
TCATCTAGGTAATACAGGTGAAAGTCGGCATCTA,PBM binding z-score,[1],0.692
same,PBM binding z-score,[2],0.578
same,PBM binding z-score,[3],0.298
same,PBM binding z-score,[4],1.24
same,PBM binding z-score,[5],0.959
same,PBM binding z-score,[6],1.07
same,PBM binding z-score,[7],0.275
same,PBM binding z-score,[8],0.373
TCTGGTTGGTCACGGAGGTCACACACGACGGGTA,PBM binding z-score,[1],4.58
same,PBM binding z-score,[2],4.91
same,PBM binding z-score,[3],5.28
same,PBM binding z-score,[4],0.702
same,PBM binding z-score,[5],4.97
same,PBM binding z-score,[6],3.58
same,PBM binding z-score,[7],2.93
same,PBM binding z-score,[8],3.66
CGTCCAAGGTCAGCAGGTCATTGAAAGCGACGTG,PBM binding z-score,[1],5.08
same,PBM binding z-score,[2],6.83
same,PBM binding z-score,[3],6.69
same,PBM binding z-score,[4],2.59
same,PBM binding z-score,[5],6.04
same,PBM binding z-score,[6],4.26
same,PBM binding z-score,[7],2.98
same,PBM binding z-score,[8],2.36
TCGAGTAGATTAGGGGCATTCAGAATGGCGTCGA,PBM binding z-score,[1],0.0337
same,PBM binding z-score,[2],-0.202
same,PBM binding z-score,[3],-0.446
same,PBM binding z-score,[4],0.574
same,PBM binding z-score,[5],0.16
same,PBM binding z-score,[6],0.515
same,PBM binding z-score,[7],-0.591
same,PBM binding z-score,[8],0.687
AGTCAAAGTTCCTCTAGGTAACGTAAGATATGCT,PBM binding z-score,[1],-0.0173
same,PBM binding z-score,[2],0.433
same,PBM binding z-score,[3],0.491
same,PBM binding z-score,[4],0.711
same,PBM binding z-score,[5],0.183
same,PBM binding z-score,[6],1.23
same,PBM binding z-score,[7],-0.0927
same,PBM binding z-score,[8],0.297

# From the supplement of paper PMC6555819
